Screens from PubChem BioAssay.
Only some compounds are listed: those with a hit (about 6.2% of all), similar ones and a draw of the others.
Gal4-VP16 FLuc – Gal4-VP16 reporter inhibition counter-screen | Drosophila S2 Gal4-VP16 UAS-luciferase, luminescence, 20 h | actives 3.5% (n = 310,000) | AID 2546 | Potency, µM (highest dose often 53.6 µM), actives largely listed as inhibitors;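 note: Gal4-VP16 expression switched on by copper sulfate through the metallothionein promoter; nearly all actives have a fitted effect of over 50% in size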
Luc counter – Kinase-Glo luciferase inhibition (counter-screen); Q27757; AID 1379; Potency, µM (doses to about 38.3 µM), usual class: inhibitors; actives 0.28% (n = 200,000); Kinase-Glo luciferase, ATP luminescence, 8 min; note: nearly all actives have a fitted effect of over 60% in size
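Light output from Kinase-Glo luciferase with luciferin and 10 uM ATP in 50 mM imidazole pH 7.2, KCl, MgCl2, Tween 20, BSA; compound pin-delivered, 8-min ambient incubation, then luminescence read.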
RORg inh – ROR gamma (mouse) transcription inhibition; P51450; Drosophila S2 Gal4-RORgamma UAS-luciferase reporter, 20 h; Potency, µM (doses to about 53.6 µM), actives largely listed as inhibitors; actives 5.4% (n = 310,000); AID 2551; note: nearly all actives have a fitted effect of over 60% in size
Target sequence (P51450 whole entry, looked up, the tested form may be a part): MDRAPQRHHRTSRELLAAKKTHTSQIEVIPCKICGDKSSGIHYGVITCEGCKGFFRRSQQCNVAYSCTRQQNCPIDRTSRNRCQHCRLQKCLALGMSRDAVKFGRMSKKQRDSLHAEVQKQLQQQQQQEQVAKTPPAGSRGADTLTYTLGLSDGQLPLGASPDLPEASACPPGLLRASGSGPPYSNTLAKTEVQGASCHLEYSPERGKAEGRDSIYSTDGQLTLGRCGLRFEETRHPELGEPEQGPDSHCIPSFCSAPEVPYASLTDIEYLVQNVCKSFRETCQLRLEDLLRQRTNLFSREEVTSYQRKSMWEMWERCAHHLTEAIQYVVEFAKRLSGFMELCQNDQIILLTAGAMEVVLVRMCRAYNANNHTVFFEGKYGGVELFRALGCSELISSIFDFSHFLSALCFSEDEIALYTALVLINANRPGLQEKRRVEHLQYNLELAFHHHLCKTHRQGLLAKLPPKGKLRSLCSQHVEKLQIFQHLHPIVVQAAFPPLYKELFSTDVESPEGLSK
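Stably transfected Drosophila Schneider cells are the test system, with ROR gamma fused to Gal4 and luciferase under UAS control; luminescence is read after 20 hr of 700 uM copper sulfate induction at ambient temperature.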
Numbers stand for hits; . = inactive; ? = inconclusive; / = no result shown; [ ] = dose if it differs, or a comment. Calls come from the whole dose curve; as a rule, active = well fitted curve in the direction sought with a large enough effect; inconclusive = small, poorly fitted or top-dose-only effect, or another doubt; inactive = no such curve, though single readings can be large; an effect the other way counts as inactive or inconclusive.

SMILES | Gal4-VP16 FLuc | Luc counter | RORg inh
O=C(N/N=C/C=C/c1ccco1)/C(=C/c1ccccc1)NC(=O)c1ccccc1 | ? | . | 13µM
COc1cccc(Cn2c(=O)c(C)nc3cnc(OC)nc32)c1 | . | / | .
COc1cc(/C=C/C(=O)CC(=O)/C=C/c2ccc(O)c(OC)c2)ccc1O | 16µM | . | 11µM
N#CC1=C2N=C(N)c3c(sc4c3CCCCC4)N2C2=C(C(=O)CCC2)C1c1ccccc1 (stereo unspecified) | ? | . | 11µM
Cc1ccc(/C=c2\sc3n(c2=O)CN(c2ccc(Br)cc2)CN=3)o1 | . | . | .
Clc1ccc(OCc2nc(-c3ccccn3)n[nH]2)cc1 | . | . | .
Cc1noc(C)c1-c1ccc2ncnc(NCc3ccc4c(c3)OCO4)c2c1 | . | / | .
O=C(Nc1cccc(Cl)c1)NC1(C(=O)NCc2cccs2)CCCCC1 | . | . | .
CCN1CCN(C(c2cccs2)C(C)NC(=S)Nc2cc(C)ccc2C)CC1 (stereo unspecified) | . | / | ?
Cc1ccc(NC(=O)c2cc(-c3cccs3)nc3ccccc23)nc1 | . | / | .
Fc1ccc(/C=N/Nc2nccnc2Cl)cc1 | . | / | .
Cc1ccc(-n2[nH]c(C)c(/C=N/n3c(C)nc4ccccc4c3=O)c2=O)cc1 | ? | ? | 17.8µM
COc1cccc(NC(=S)N(CCN(C)C)Cc2cccs2)c1 | . | . | .
CCn1ncc(Cl)c1C(=O)Nc1cc(Cl)ccc1Cl | . | . | .
FC(F)(F)c1cccc(-n2cc(-c3ccccc3)[nH]c2=S)c1 | ? | / | 2.82µM
O=C(Nc1ccccc1C(=O)N1CCN(Cc2ccccc2)CC1)c1ccc(F)cc1 | . | / | .
CC1(C)CC2CC(C)(CN2C(=S)Nc2ccccc2)C1 (stereo unspecified) | . | . | ?
Cc1cc(C(=O)OCn2nnc3ccccc3c2=O)c(C)o1 | . | . | .
O=C(Nc1ccc2c(c1)CN(Cc1ccco1)CC2)C1CCCO1 (stereo unspecified) | . | / | .
COCCC(=O)N1CCCC(C(=O)c2ccc(Oc3ccccc3)cc2)C1 (stereo unspecified) | . | . | .
CC(/C=N/n1c(C2CCCCC2)n[nH]c1=S)=C\c1ccccc1 | 10µM | . | 3.5µM
C/C(=N\NC(=O)c1ccn(C)n1)c1ccc(NC(=O)C2CCCC2)cc1 | . | . | .
CC(C)(C)C(=O)NC(=S)N1CCc2ccccc21 | ? | . | 5µM
Cc1cccc(-c2noc(-c3ccc4c(c3)OCO4)n2)c1 | . | . | .
O/C(=C\c1ccc2ccccc2n1)c1ccc(O)cc1O | 8.91µM | . | 2.82µM
SMILES | Gal4-VP16 FLuc | Luc counter | RORg inh
Cc1cccc(CN2CCN(Cc3ccc4nonc4c3)CC2CCO)n1 (stereo unspecified) | . | / | .
CC(C)(C)c1nc(SCC(=O)N2CC(=O)Nc3ccccc32)c2ccccc2n1 | . | . | .
COCCN=c1scc(-c2ccco2)n1/N=C/c1ccc(O)c(O)c1O | . | . | ?
Cn1c(SCc2ccccc2Cl)nc2c1c(=O)[nH]c(=O)n2C | . | / | .
CCC(=O)NC(c1cccc([N+](=O)[O-])c1)c1c(O)ccc2ccccc12 (stereo unspecified) | . | . | .
CCCCn1c(C)cc2c(c1=O)[C@H]1O[C@](CCCC)(Cc3cc(OC)c(OC)cc31)O2 | .[10 µM] | / | .[10 µM]
CCCC(=O)NC(c1ccco1)c1c(O)ccc2ccccc12 (stereo unspecified) | .[0.365 µM] | . | .
O=C(CSc1nc2ccc(Nc3nc(N4CCOCC4)nc(N4CCOCC4)n3)cc2s1)Nc1ccccc1F | . | / | .
COc1cc(C(=S)N2CCOCC2)ccc1OC(=O)c1ccc([N+](=O)[O-])cc1[N+](=O)[O-] | 13µM | / | ?
COc1ccc(NS(=O)(=O)c2ccc(-c3coc(C)n3)cc2)cc1OC | 1.4µM | / | ?
O=C(N/N=C/C=C/c1ccco1)c1cccc([N+](=O)[O-])c1 | 10µM | . | 5µM
O=C(N/N=C/C=C/c1ccco1)c1ccncc1 | ? | / | 10µM
CC(=O)OCC(NC(=O)C(CCCCNC(=O)OCc1ccccc1)NC(=O)OC(C)(C)C)C1OC(n2cc(F)c(=O)[nH]c2=O)C(OC(C)=O)C1OC(C)=O (stereo unspecified) | . | / | .
COC(=O)c1sccc1NC(=S)Nc1ccc(OC)cc1 | 14µM | . | 6.3µM
CC1=NN(C(=O)CSCc2ccccc2)C(O)(c2ccc(F)cc2)C1 (stereo unspecified) | ? | . | 7.1µM
COCCNC(=O)c1cc(OC)c(OC)cc1[N+](=O)[O-] | . | . | .
Cc1ccc(NS(=O)(=O)c2ccc3[nH]c(=O)sc3c2)cc1 | . | . | .
Cc1cc(C(=O)COC(=O)c2ccc[nH]c2=O)c(C)n1-c1ccccc1 | 0.447µM | . | 12.6µM
COc1ccc(CCNC(=O)CSc2nc(C)nc3sccc23)cc1OC | . | / | .
CC(C)C(O)C1CCN(Cc2nc(-c3cccs3)no2)CC1 (stereo unspecified) | . | . | .
Cc1cc2cc(CNC(=O)C3CC3)ccc2n1C | . | . | .
